Wee1 degr inh – human Wee1 degradation inhibition, primary screen. P30291. HeLa Luc-Wee1K328M stability, luciferase luminescence; 100% = proteasome inhibitor MG132 effect. reporter increase, % at 5 µM. 220,000 compounds, 1.2% hits. AID 1321;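 active = activation above the mean of all tested compounds plus 3 SD, set per screening run, cut at about 8.8% in these data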;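 note: cells exposed to compound for 20 h before luminescence read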
Target sequence (P30291 whole entry K328M): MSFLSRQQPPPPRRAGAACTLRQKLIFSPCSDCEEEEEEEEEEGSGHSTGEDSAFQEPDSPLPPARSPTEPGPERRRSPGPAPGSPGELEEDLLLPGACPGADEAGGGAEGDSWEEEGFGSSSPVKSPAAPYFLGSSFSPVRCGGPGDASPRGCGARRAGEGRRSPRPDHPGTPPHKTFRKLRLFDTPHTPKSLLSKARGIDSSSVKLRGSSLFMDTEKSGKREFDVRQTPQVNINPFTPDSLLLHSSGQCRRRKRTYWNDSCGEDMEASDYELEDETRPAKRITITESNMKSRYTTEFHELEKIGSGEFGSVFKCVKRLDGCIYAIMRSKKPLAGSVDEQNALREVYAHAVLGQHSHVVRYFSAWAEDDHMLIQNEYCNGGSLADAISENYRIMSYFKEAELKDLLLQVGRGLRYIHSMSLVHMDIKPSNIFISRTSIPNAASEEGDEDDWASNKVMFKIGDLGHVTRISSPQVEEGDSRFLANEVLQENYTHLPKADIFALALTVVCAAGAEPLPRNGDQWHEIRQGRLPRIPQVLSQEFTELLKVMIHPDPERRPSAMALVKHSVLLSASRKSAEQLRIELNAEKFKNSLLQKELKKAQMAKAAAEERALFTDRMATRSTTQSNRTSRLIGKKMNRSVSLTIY
STAT1 activator – STAT1 signaling activation; NIH 3T3 STAT1-luciferase reporter, IFN-gamma, luminescence; 100% = IFN-gamma alone, no compound; activation (% of control), % at 5.5 µM; 200,000 compounds, 2.6% hits; AID 932;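 active = activation above the screen-wide mean activation plus 3 SD, cut at about 130% in these data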
APP 5'UTR act – activates APP 5'UTR luciferase reporter. SH-SY5Y APP 5'UTR luciferase reporter, luminescence; zero percent = DMSO vehicle wells. activation, % at 2 µM. 190,000 compounds, 1% hits;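 active = activation above a set limit, based on mean plus 3 SD of controls, cut at about 140% in these data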
NF-kB expr up – NF-kB expression increase, human neuronal cells; NF-kB reporter expression; hits give high values; fold change at 12.5 µM; 190,000 compounds, 1.6% hits; AID 1239; in the data active = fold change above about 3.3
APP transl inh – APP translation inhibition; 190,000 compounds, 0.82% hits; inhibition, % at 2 µM; AID 1285; SH-SY5Y APP 5'UTR-luciferase reporter, luminescence;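 active = inhibition above a set limit, derived from the sample mean plus 3 SD, cut at about 45% in these data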
Hsp70 activator – switches on Hsp70 transcription; HeLa Hsp70 promoter luciferase reporter, luminescence; scaled: vehicle 0, proteasome-inhibitor control 100%; activation, % at 10 µM; 200,000 compounds, 0.04% hits; AID 1203;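 active = activation above the mean across all tested compounds plus 3 SD, cutoff set per campaign, cut at about 5.5% in these data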
Wee1 stab conf – confirmation of human Wee1 degradation inhibitors. 1,100 compounds, 4% hits. activation, % at 5 µM. shares compounds with Wee1 degr inh. HeLa Luc-Wee1K328M degradation, luminescence; vehicle 0%, proteasome-blocked wells 100%. AID 1410; in the data active = activation above about 8.9%
A number is an active result; - = inactive; . = not tested or not shown. Compounds with a hit are over-represented: about 4.8% of the library has one in this group of screens.

SMILES	Wee1 degr inh	STAT1 activator	APP 5'UTR act	NF-kB expr up	APP transl inh	Hsp70 activator	Wee1 stab conf
CN1CCN(C(=O)C2CC(c3c(F)cccc3Cl)=NO2)CC1 (centres undefined)	13	-	-	-	-	-	-
O=C(CSc1ccccn1)Nc1ccc(NC(=O)CSc2ccccn2)cc1	-	-	-	-	-	-	.
COc1ncnc2c1cnn2-c1ccccc1	-	-	-	-	-	-	.
CC1CCCCN1C(=O)CSc1nnc(-c2c[nH]c3ccccc23)o1 (centres undefined)	13	-	-	-	-	-	-
CCOC(=O)c1ccccc1NC(=S)N1CC(C)CC(C)C1 (centres undefined)	15	-	-	-	-	-	-
CCCCC1(CO)C(=O)N(c2ccccc2)N(c2ccccc2)C1=O	-	.	.	.	.	.	.
O=C(NC1CC1)C1=NOC(CNc2ncc(C(F)(F)F)cc2Cl)C1 (centres undefined)	-	-	-	-	-	-	.
O=C(C1CCCN(Cc2ccccc2)C1)N1CCCCC1 (centres undefined)	-	-	.	-	.	-	.
O=C(O)CCCn1cc(NC(=O)c2cccc(F)c2)cn1	13	-	-	-	-	-	-
Cc1ccc(S(=O)(=O)N(C)CCCC(=O)NC(C)(C)CO)cc1	-	-	-	-	-	-	.
CC1(C)CC(=O)c2cnc3c(C#N)cnn3c2C1	-	-	-	-	-	-	.
CC(=O)Nc1ccccc1OC(C)C(=O)N1CC(C)CC(C)C1 (centres undefined)	-	.	.	.	.	.	.
Cc1cc2nc(-c3cccc(NC(=O)c4ccc(Br)o4)c3C)oc2cc1C	14	-	-	-	-	-	-
Cc1ccc2nc(NC(=O)COC(=O)c3ccco3)sc2c1	11	-	-	-	-	-	-
CCC(C)N(C(=O)COC(=O)CNC(=O)c1ccccc1F)C1CCS(=O)(=O)C1 (centres undefined)	15	-	-	-	-	-	-
Cc1ccc(C2OC3=C(C(=O)CC(C)(C)C3)C(N)=C2C#N)o1 (centres undefined)	15	-	-	-	-	-	-
CCc1ccc(C(=O)N2CCCC2)s1	-	-	-	-	-	-	.
Oc1ccc(-c2cn3c(n2)SCC3)cc1	-	-	-	-	-	-	.
COc1ccc(OC)c(S(=O)(=O)Nc2ccccc2C(F)(F)F)c1	-	-	-	-	-	-	.
CC(C(=O)c1c[nH]c(C(=O)N=CN(C)C)c1)c1ncc(C(F)(F)F)cc1Cl (centres undefined)	14	-	-	-	-	-	-
O=C(OCc1c(Cl)cccc1Cl)c1ccccn1	-	-	-	-	-	-	.
O=c1cc(Nc2ccc3c(c2)OCCO3)[nH]c(=O)n1C1CCCCC1	11	-	-	-	83	-	11
CC(=O)c1ccc(NC(=O)CSc2nnc(Cn3cnc4ccccc43)o2)cc1	16	-	-	-	-	-	-
COCCNc1c(-c2cc3ccc(C)c(C)c3[nH]c2=O)nc2ccccn12	13	130	-	-	-	-	-
CCn1nnnc1SCC(=O)Nc1ccc2c(c1)OCO2	-	-	-	-	-	-	.
SMILES	Wee1 degr inh	STAT1 activator	APP 5'UTR act	NF-kB expr up	APP transl inh	Hsp70 activator	Wee1 stab conf
Cc1ccc(NN=C2c3ccccc3-c3ccccc32)cc1	-	-	-	-	-	-	.
Cc1cc(Nc2ccc(Cl)cc2)n(-c2cccc(Cl)c2)n1	-	-	-	-	-	-	.
CC(c1ccccc1)c1nnc(N)s1 (centres undefined)	-	-	-	-	-	-	.
O=c1c(C/C=C/c2ccccc2)c(O)ccn1CCc1c[nH]c2ccccc12	-	-	-	-	-	-	.
COc1ccc(C(=O)COc2ccc(F)cc2)c(O)c1	18	.	-	.	-	.	-
CN(C)C(CNc1ncnc2sc3c(c12)CCCCC3)c1ccco1 (centres undefined)	34	-	-	-	-	-	-
N#Cc1c(/N=C/c2ccco2)sc2c1CCC2	-	-	-	-	-	-	.
